The text below walks through data of PubChem BioAssay AID1001 (Sanford-Burnham Center for Chemical Genomics, 2008).

In all, about 200,000 compounds went through this assay and about 50 (0.03%) were called active. How the calls were made is not given here. The sample as a whole holds a higher share of actives than the screen did. Potency and affinity values are given separately.

The target in the assay is Alkaline phosphatase, tissue-nonspecific isozyme (Homo sapiens) (UniProt P05186). As to the kind of experiment: human TNAP enzyme activators, primary screen, biochemical, luminescent, no phosphate acceptor, uHTS (AID 1001). The following applies: purified TNAP, luminescent activation assay, at 20 µM, stronger effect = higher value.
Chain of Alkaline phosphatase, tissue-nonspecific isozyme (Homo sapiens) (P05186 whole entry, looked up): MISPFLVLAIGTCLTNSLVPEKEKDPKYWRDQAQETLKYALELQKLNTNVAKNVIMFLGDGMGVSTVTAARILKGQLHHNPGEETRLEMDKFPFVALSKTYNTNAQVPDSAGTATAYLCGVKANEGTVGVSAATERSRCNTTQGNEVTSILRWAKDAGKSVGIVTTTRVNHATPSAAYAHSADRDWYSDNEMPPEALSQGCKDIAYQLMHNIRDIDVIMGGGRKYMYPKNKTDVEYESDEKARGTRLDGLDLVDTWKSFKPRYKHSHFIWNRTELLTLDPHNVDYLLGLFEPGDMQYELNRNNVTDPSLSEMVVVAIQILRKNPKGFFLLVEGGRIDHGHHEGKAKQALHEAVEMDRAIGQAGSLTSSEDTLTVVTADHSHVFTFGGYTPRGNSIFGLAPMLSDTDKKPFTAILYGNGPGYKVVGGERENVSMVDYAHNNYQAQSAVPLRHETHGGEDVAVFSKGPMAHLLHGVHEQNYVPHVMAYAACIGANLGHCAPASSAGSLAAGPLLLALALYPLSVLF
Consider `Cc1ccc2nc(-c3ccccc3)c(CN3CCN(c4ccccc4F)CC3)n2c1`, for which the activation fold is 1.1 (inactive). With `Cc1cc(N2CCCCC2)nc(NCc2ccccc2)n1`, the activation fold was 1 (inactive). Regarding `COc1ccc(N/C=C\C(=O)c2ccc(Br)cc2)cc1OC`, the activation fold was 1.1 (inactive). As for `Cc1cc(NC(=O)CCC(=O)N(Cc2ccco2)C(C(=O)NC2CCCCC2)c2cccs2)no1` (configuration not stated), the figure is 1.1 (inactive); as for `O=C(Nc1cccc2ccccc12)c1ccc([N+](=O)[O-])s1`, 1 (inactive).

On to `COc1ccc2nc(C)cc(SCC(=O)NNC(=O)COc3cccc4ccccc34)c2c1`, for which the activation fold is 2.1 (inactive). As for `Cc1cccc(C)c1NC(=O)C1(N(Cc2ccco2)C(=O)c2ccccn2)CCCC1`, the figure is 1 (inactive); as for `O=[N+]([O-])c1ccccc1-c1cc(-c2ccccc2O)n[nH]1`, 2.1 (inactive); as for `O=C(OCc1cc2ccccc2[nH]c1=O)C1CCCO1` (configuration not stated), 1.1 (inactive). Take `COc1ccc(NC(=O)CC2C(=O)N(Cc3cccs3)C(=S)N2C(C)C)cc1` (configuration not stated): the activation fold was 1.1 (inactive).

As for `CCN(CC)c1ccc(C=Nc2ccc(C)cc2)c(O)c1`, the activation fold is 0.9 (inactive).

As for `CCOc1ccccc1NC(=O)NC1CC2CCCC(C1)N2Cc1nnnn1CCc1ccccc1` (configuration not stated), the activation fold was 1.4 (inactive). With `COc1cccc(-c2nnc(Nc3nc4c(F)cccc4s3)o2)c1`, the activation fold was 1.7 (inactive). On to `S=C(NCCCn1ccnc1)Nc1ccc(Cl)cc1Cl`, for which the activation fold is 1 (inactive). On to `O=c1cc(N2CCc3ccccc3C2)[nH]c(=O)n1Cc1ccc(F)cc1`, for which the activation fold is 1 (inactive). As to `COc1cccc(OCCOCCNCCO)c1`, the activation fold is 1.1 (inactive). Consider `COc1ccc(C2C(C(=O)OC3CCCCC3)=C(C)Nc3nnnn32)c(OC)c1OC` (configuration not stated), for which the activation fold was 1 (inactive). Take `CCC(C)NC(=O)CSC1=Nc2ccccc2C2=NC(c3ccccc3)C(=O)N12` (configuration not stated): the activation fold is 1 (inactive). Turning to `Cc1c(Cl)c(C(=O)NNC(=S)Nc2ccc(F)cc2)nn1C`, the activation fold is 2.7 (inactive). Consider `CCOc1ccc(-n2cc(-c3ccccc3)c3c(N4CCOCC4)ncnc32)cc1`, for which the activation fold was 1.1 (inactive).

On to `CC(C)OC(=O)C1C2C=CC3(CN(C(C)c4ccc(Br)cc4)C(=O)C13)O2` (configuration not stated), for which the activation fold was 1.1 (inactive). `Cc1cccc(C)c1NC(=O)C1(N(C(=O)c2ccccn2)c2ccc(O)cc2)CCCCC1`: the activation fold is 1 (inactive). As for `COc1ccc(CN2CCNC(=O)C2CC(=O)NCc2ccc(C)s2)c(OC)c1` (configuration not stated), the activation fold is 1.1 (inactive). With `COc1ccc(-n2cc(CNCCc3cscn3)c(-c3ccccc3Cl)n2)cc1`, the activation fold was 1.1 (inactive). Turning to `COc1ccccc1NC(=S)NNC(=O)c1nn(C)c(C)c1Cl`, the activation fold is 1.2 (inactive). Consider `COC(=O)Nc1nnc(CCc2ccccc2)s1`, for which the activation fold was 0.9 (inactive). Consider `Cc1c(C(=O)Oc2cc(N)n(S(C)(=O)=O)n2)cccc1[N+](=O)[O-]`, for which the activation fold is 1 (inactive). As for `O=C(CCC(=O)Nc1ccc(Cl)cc1Cl)NNC(=O)Nc1ccccc1`, the figure is 1.3 (inactive); as for `COc1cc(OC)cc(-c2nnc(Nc3nc4c(F)cccc4s3)o2)c1`, 1.2 (inactive).

For `COc1ccc(Cl)cc1NC(=O)CN1CCC(n2nnc3cc(F)ccc32)CC1`, the activation fold was 1.5 (inactive). With `CNC(=S)NC1CC2CCCC(C1)N2Cc1ccc(C)cc1` (configuration not stated), the activation fold is 1.1 (inactive).

As for `CC(=O)NC(=S)Nc1ccc(NC(=O)COc2ccc(C(C)C)cc2)cc1`, the activation fold was 1 (inactive). Consider `COc1ccc(Cl)cc1NC(=O)CN1CCC(n2nnc3ccccc32)CC1`, for which the activation fold was 1.1 (inactive). On to `CC(C)CNC(=O)C(=O)NNC(=O)c1ccco1`, for which the activation fold is 1.1 (inactive).

For the molecule `COc1ccc(C)cc1-n1[nH]nnc1=S`, the activation fold is 1 (inactive). Regarding `CN1CCN(C(c2ccccn2)c2cc(Cl)c3cccnc3c2O)CC1` (configuration not stated), the activation fold is 2.5 (inactive). As for `CCOC(=O)c1csc(Nc2nc3ccc(F)cc3s2)n1`, the figure is 1.1 (inactive); as for `COC(=O)C1=C(C)N=C2SC(C#N)=C(N)N2C1c1ccc(OC)cc1` (configuration not stated), 1 (inactive); as for `COc1cccc(/C=N/NC(=O)c2[nH]c(C)c(C(=O)N/N=C/c3cccc(OC)c3)c2C)c1`, 1.2 (inactive). Take `COc1cc(NC(=O)CN2CCCCC2)c(C)cc1[N+](=O)[O-]`: the activation fold is 1.1 (inactive).

In the case of `COc1ccc(S(=O)(=O)Nc2ccccc2C)cc1`, the activation fold is 1 (inactive). As for `CN(CCO)C(=O)CCC(=O)Nc1ccc(S(N)(=O)=O)cc1`, the figure is 1.1 (inactive); as for `O=C(CCN1C(=O)/C(=C\c2ccccc2)SC1=S)NNC(=O)c1cccnc1`, 1.6 (inactive). As for `C=CCN1C(=O)C2(NC(=O)c3ccccc3N2)c2ccccc21` (configuration not stated), the figure is 1.1 (inactive); as for `CCCc1cc(C(=O)NNC(=S)NCC)c2ccccc2n1`, 1.1 (inactive); as for `CCS(=O)(=O)N1CCC(NC(=O)c2ccco2)CC1`, 1.1 (inactive). As for `O=c1cc(NCc2ccc3c(c2)OCO3)[nH]c(=O)n1-c1ccc(Cl)cc1`, the figure is 1.1 (inactive). On to `O=c1[nH]c(NCCO)nc2c1C1(CCCCC1)Cc1ccccc1-2`, for which the activation fold is 1 (inactive). On to `C=CCNC(=O)c1cc(-c2ccc(Br)cc2)on1`, for which the activation fold was 1.2 (inactive). Take `Cc1ccc(NC(=O)NC2(C(=O)NCc3ccccc3)CCCCC2)cc1`: the activation fold was 1.1 (inactive). As for `COc1nc(-c2cnccn2)sc1C`, the figure is 1.1 (inactive); as for `CC[n+]1c(/C=C/C=C/N(C(C)=O)c2ccccc2)sc2ccccc21`, 0.7 (inactive); as for `COc1ccc2[nH]c(=O)c(CN(CCN3CCCC3)C(=O)Nc3ccccc3Cl)cc2c1`, 1.1 (inactive). As to `COCc1nnc(NC(=O)c2ccc(OC)cc2OC)s1`, the activation fold is 1.1 (inactive). As for `Cc1ccc(O)c(-c2cc(-c3ccccc3[N+](=O)[O-])[nH]n2)c1`, the figure is 2.3 (inactive); as for `Oc1c(C(c2ccc(Cl)cc2)N2CCCC2)cc(Cl)c2cccnc12` (configuration not stated), 1.2 (inactive). As to `COc1ccc2nc(C)cc(SCC(=O)NNC(=O)COc3ccc(C)cc3)c2c1`, the activation fold is 1.1 (inactive).

With `Cc1cc(Cl)ccc1OCC(=O)NCCOC(=O)Nc1sc(=S)n(C)c1C`, the activation fold is 1.2 (inactive). For `OC(Cn1ccnc1)c1ccc(Cl)cc1Cl` (configuration not stated), the activation fold was 1 (inactive). As for `Clc1ccc(SCCn2ccnc2)cc1`, the figure is 1.1 (inactive); as for `Cc1cccc(-c2nsc(SCC(=O)N3CCCC3)n2)c1`, 1.1 (inactive). For `O=C1N(CCCN2C(=O)C3(OCCO3)c3ccccc32)c2ccccc2C12OCCO2`, the activation fold is 1 (inactive). Take `Cc1cc([N+](=O)[O-])nn1CC(=O)Nc1cc(F)ccc1F`: the activation fold was 1 (inactive). Consider `CCOC(=O)CSc1nc2c(sc3ccc([N+](=O)[O-])cc32)c(=O)n1Cc1ccco1`, for which the activation fold is 1.1 (inactive).

`C/C(=N\NC(=O)c1nn(C)cc1Cl)c1ccncc1`: the activation fold is 1.2 (inactive). Turning to `COc1ccc(OC)c(-c2c3cc(O)c(=O)cc-3oc3cc(O)c(O)cc23)c1`, the activation fold is 3.9 (active).

As for `CC(C)(C)c1ccc(C(=O)NNC(=O)c2ccc(Cl)cc2)cc1`, the activation fold was 1.9 (inactive). For `c1ccc2c(c1)Nc1nccnc1S2`, the activation fold was 1 (inactive). For the molecule `Cc1ccc(Nc2nc(N)nc(CN3CCN(C(=O)c4ccco4)CC3)n2)cc1Cl`, the activation fold is 1 (inactive).

`COc1ccc(C(CNC(=O)CN2C(=O)NC3(CC(C)CC(C)(C)C3)C2=O)N2CCOCC2)cc1` (configuration not stated): the activation fold was 1.2 (inactive). Turning to `CCOC(=O)C1(Cc2cccc(OC)c2)CCN(Cc2cnc(C)s2)CC1`, the activation fold is 1 (inactive). Take `C=CCN1C(=O)C(C)(C)Nc2ccccc21`: the activation fold was 1.1 (inactive). As for `N#Cc1c(SCC(=O)O)nc(-c2ccccc2)c2c1CCCC2`, the figure is 1 (inactive); as for `C=CCNC(=S)NNC(=O)C(CCC(C)C)CC(C)(C)O` (configuration not stated), 1.1 (inactive); as for `CN(C)CCNc1ccc(-c2nn(C)c(=O)c3ccccc23)cc1[N+](=O)[O-]`, 1 (inactive). For the molecule `O=C(NNc1ccccn1)C(=O)NNS(=O)(=O)c1ccc(F)cc1`, the activation fold was 2.7 (inactive). For the molecule `CCCCCC(=O)NNC(=O)c1ccc(F)cc1`, the activation fold is 1 (inactive). With `Cc1ccc(CNC(=O)C2(NC(=O)Nc3ccc(C)cc3)CCCCC2)cc1`, the activation fold is 1.2 (inactive). Turning to `COc1ccccc1CC(Cc1nc2ccccc2[nH]1)c1nc2ccccc2[nH]1` (configuration not stated), the activation fold was 2.8 (inactive).

For the molecule `Cc1ccc(CC(=O)Nc2nc3ccccc3s2)cc1`, the activation fold was 1 (inactive). As for `Cn1nc(CC(=O)NC2CCCCCC2)c2ccccc2c1=O`, the figure is 1.1 (inactive); as for `CCCCOC(=O)c1ccc(NC(=O)CSCc2n[nH]c(=O)[nH]2)cc1`, 1.4 (inactive); as for `CCN1/C(=C/C=C/C=C/c2sc3ccccc3[n+]2CC)Sc2ccccc21`, 53.2 (active). As for `Cn1nc(CC(=O)NC2CCCCC2)c2ccccc2c1=O`, the figure is 1.1 (inactive); as for `COC(=O)NNC(=O)c1ccc(C(C)(C)C)cc1`, 1.1 (inactive); as for `Cc1cc(NC(=O)CN2CCN(C)CC2)no1`, 1.1 (inactive). For the molecule `O=C(O)/C=C/C(=O)N1CCN(S(=O)(=O)c2cccc(C(F)(F)F)c2)CC1`, the activation fold is 1.1 (inactive). Consider `CC(C)(Oc1ccc(Cl)cc1)C(=O)NCc1ccc(S(N)(=O)=O)cc1`, for which the activation fold was 1.2 (inactive). `CCN(CC)c1ccc(C=Nc2ccc(N(C)C)cc2)c(O)c1`: the activation fold was 2.3 (inactive). On to `CCC(=O)Nc1ccc(/C(C)=N\NC(=O)c2ccc(C)s2)cc1`, for which the activation fold was 1 (inactive). On to `CCOCCCNC(=O)CCC(=O)NNc1nc2ccccc2c2nc(-c3ccccc3)nn12`, for which the activation fold is 2.1 (inactive). `O=C(NNC(=O)C(c1ccccc1)c1ccccc1)c1ccccn1`: the activation fold is 1.5 (inactive). For the molecule `CC(=O)Nc1ccc(S(=O)(=O)NCc2ccccn2)cc1`, the activation fold was 1.1 (inactive). In the case of `COc1cccc(C(=O)NNC(=O)c2ccccc2-n2cccc2)c1`, the activation fold is 1.3 (inactive). `CC(C)=CCSc1nnc([C@@H](NC(=O)OC(C)(C)C)C(C)C)o1`: the activation fold was 1.1 (inactive). For the molecule `CC(C)c1[nH]nc2c1C1(CCN(Cc3ccccc3)CC1)C(C#N)=C(N)O2`, the activation fold was 0.9 (inactive).

Turning to `COc1ccc(/C=C2/SC(=O)N(CC(=O)NCCC(C)C)C2=O)cc1OC`, the activation fold was 1.1 (inactive).

As for `COCCNC(=S)N/N=C(\C)c1ccccc1F`, the activation fold is 1 (inactive).

Turning to `CCOC(=O)CNC(=O)C(CO)NC(=O)OCc1ccccc1` (configuration not stated), the activation fold was 1.1 (inactive). In the case of `Cn1ncc2c(NNC(=O)c3ccc(Cl)cc3Cl)ncnc21`, the activation fold is 2.4 (inactive). As for `Cn1c(=O)c2c(nc(N/N=C3\CCCc4ccccc43)n2Cc2ccc(F)cc2)n(C)c1=O`, the figure is 2.2 (inactive). In the case of `CC1CCN(Cc2nc(Cl)c3c4c(sc3n2)CCC4)CC1`, the activation fold is 1 (inactive).
